# According to paper PMC11062922 (Nature Chemical Biology, 2023):
# Where two headings read alike, the source gives them in different places.
# Tests used:
# Design in all cases: species or system human, MV4-11 + K-562 + COLO205 + SK-N-BE2 + OVCAR-8
# FLT3 = details: read-out: apparent Kd, n = 1
# GAK = details: read-out: apparent Kd, compound concentrations: 100 nM and 1000 nM (sheet 'Samples'), n = 1
# NUAK1 = details: read-out: apparent Kd; compound concentrations: 100 nM and 1000 nM (sheet 'Samples'), CATDS: 0.245714515933597; n = 1
# PLK4 = details: read-out: apparent Kd; compound concentrations: 100 nM and 1000 nM (sheet 'Samples'), CATDS: 0.36168703025704801; n = 1
# PTK2 = details: read-out: apparent Kd; compound concentrations: 100 nM and 1000 nM (sheet 'Samples'), CATDS: 0.26626379457403998; n = 1
# TTK = details: read-out: apparent Kd, compound concentrations: 100 nM and 1000 nM (sheet 'Samples'), n = 1
# FLT4 = details: read-out: apparent Kd, n = 1
# PDGFRB = details: read-out: apparent Kd, compound concentrations: 100 nM and 1000 nM (sheet 'Samples'), n = 1
# TTN = details: read-out: apparent Kd, compound concentrations: 100 nM and 1000 nM (sheet 'Samples'), n = 1
# GRK6 = details: read-out: apparent Kd; compound concentrations: 100 nM and 1000 nM (sheet 'Samples'), CATDS: 0.114980307902388; n = 1
# HSP90B1 = details: read-out: apparent Kd; compound concentrations: 100 nM and 1000 nM (sheet 'Samples'), CATDS: 0.138909392239214; n = 1
# MAP2K1 = details: read-out: apparent Kd; compound concentrations: 100 nM and 1000 nM (sheet 'Samples'), CATDS: 0.11714915098763; n = 1
# MAPK10 = details: read-out: apparent Kd, compound concentrations: 100 nM and 1000 nM (sheet 'Samples'), n = 1
# MAPK8 = details: read-out: apparent Kd; compound concentrations: 100 nM and 1000 nM (sheet 'Samples'), CATDS: 0.17853758786403801; n = 1
# MAPK9 = details: read-out: apparent Kd, compound concentrations: 100 nM and 1000 nM (sheet 'Samples'), n = 1
# FGFR1 = details: read-out: apparent Kd; compound concentrations:100 nM and 1000 nM (sheet 'Samples'); n = 1
# PIK3C2A = details: read-out: apparent Kd; compound concentrations:100 nM and 1000 nM (sheet 'Samples'); n = 1
# MAP3K1 = details: read-out: apparent Kd; compound concentrations: 100 nM and 1000 nM (sheet 'Samples'), CATDS: 0.23263789115969999; n = 1
# FN3KRP = details: read-out: apparent Kd; compound concentrations: 100 nM and 1000 nM (sheet 'Samples'), CATDS: 0.10743943329960801; n = 1
# MAPK11 = details: read-out: apparent Kd; compound concentrations: 100 nM and 1000 nM (sheet 'Samples'), CATDS: 0.104421690058707; n = 1
# MAPK14 = details: read-out: apparent Kd; compound concentrations: 100 nM and 1000 nM (sheet 'Samples'), CATDS: 0.43214609476913801; n = 1
# MAPKAPK2 = details: read-out: apparent Kd; compound concentrations: 100 nM and 1000 nM (sheet 'Samples'), CATDS: 0.49442009217898503; n = 1
# PIP4K2C = details: read-out: apparent Kd; compound concentrations: 100 nM and 1000 nM (sheet 'Samples'), CATDS: 0.103791319343203; n = 1
# LCK = details: read-out: apparent Kd; compound concentrations: 100 nM and 1000 nM (sheet 'Samples'), CATDS: 8.5117028494468894E-2; n = 1
# MAP4K1 = details: read-out: apparent Kd; compound concentrations: 100 nM and 1000 nM (sheet 'Samples'), CATDS: 0.115744032998791; n = 1
# MAP4K2 = details: read-out: apparent Kd; compound concentrations: 100 nM and 1000 nM (sheet 'Samples'), CATDS: 7.8376321207257696E-2; n = 1
# MAP4K3 = details: read-out: apparent Kd; compound concentrations: 100 nM and 1000 nM (sheet 'Samples'), CATDS: 7.2653483868183794E-2; n = 1
# MAP4K5 = details: read-out: apparent Kd; compound concentrations: 100 nM and 1000 nM (sheet 'Samples'), CATDS: 9.0249941941856496E-2; n = 1
# RET = details: read-out: apparent Kd; compound concentrations: 100 nM and 1000 nM (sheet 'Samples'), CATDS: 0.14686027995557299; n = 1
# TNIK = details: read-out: apparent Kd, compound concentrations: 100 nM and 1000 nM (sheet 'Samples'), n = 1
# TNK1 = details: read-out: apparent Kd; compound concentrations: 100 nM and 1000 nM (sheet 'Samples'), CATDS: 9.7568423036534901E-2; n = 1
# MYLK3 = details: read-out: apparent Kd; compound concentrations: 100 nM and 1000 nM (sheet 'Samples'), CATDS: 0.63148030600185001; n = 1
# GSK3A = details: read-out: apparent Kd; compound concentrations:100 nM and 1000 nM (sheet 'Samples'); n = 1
# GSK3B = details: read-out: apparent Kd; compound concentrations: 100 nM and 1000 nM (sheet 'Samples'), CATDS: 0.16764618066406201; n = 1
# MAP2K2 = details: read-out: apparent Kd; compound concentrations:100 nM and 1000 nM (sheet 'Samples'); n = 1
# RIOK2 = details: read-out: apparent Kd; compound concentrations:100 nM and 1000 nM (sheet 'Samples'); n = 1
# TGFBR2 = details: read-out: apparent Kd; compound concentrations:100 nM and 1000 nM (sheet 'Samples'); n = 1
# [1] = compound concentrations: 100 nM and 1000 nM (sheet 'Samples'), CATDS: 1
# [2] = compound concentrations:100 nM and 1000 nM (sheet 'Samples')
smiles,measurement,setting,value
Cl.N#Cc1cccc(Nc2ncc(-c3ccccc3)o2)c1 [GW627834A],potency estimated from few doses,FLT3; [1],344 nM
CCC(=O)Nc1cccc(Oc2nc(Nc3ccc(N4CCN(C)CC4)cc3OC)ncc2Cl)c1 [WZ4003],potency estimated from few doses,GAK; CATDS: 0.18485172893482499,1600 nM
same,potency estimated from few doses,NUAK1,760 nM
same,potency estimated from few doses,PLK4,371 nM
same,potency estimated from few doses,PTK2,643 nM
COc1cc(N2CCN(C(C)C)CC2)ccc1Nc1nc(Nc2cccc3ncccc23)c2cc[nH]c2n1 [GSK1511931A],potency estimated from few doses,GAK; CATDS: 0.87402661457119502,83.9 nM
same,potency estimated from few doses,TTK; CATDS: 0.35015598460163,1080 nM
COc1ccc(-c2nn3ncccc3c2-c2ccnc(Nc3ccc(Cl)c(C(F)(F)F)c3)n2)cc1 [GW829115X],potency estimated from few doses,FLT4; [1],635 nM
COc1ccc(Nc2ncc(-c3ccccc3)o2)cc1OC.Cl [GW575533A],potency estimated from few doses,"FLT3; compound concentrations: 100 nM and 1000 nM (sheet 'Samples'), CATDS: 0.92036474930911705",4.09 nM
same,potency estimated from few doses,PDGFRB; CATDS: 0.343232825956933,90.5 nM
c1ccc(Nc2ncc(-c3ccccc3)o2)cc1 [GW549390X],potency estimated from few doses,"FLT3; compound concentrations: 100 nM and 1000 nM (sheet 'Samples'), CATDS: 0.74599434863178504",273 nM
same,potency estimated from few doses,TTN; CATDS: 0.37600950025420299,1330 nM
CCC(=O)c1c(-c2ccccc2)c2cc(Cl)ccc2c(=O)n1Cc1cc(S(C)(=O)=O)n(CC(N)=O)n1 [TPKI-105],potency estimated from few doses,GRK6,2180 nM
same,potency estimated from few doses,HSP90B1,1090 nM
same,potency estimated from few doses,MAP2K1,2010 nM
same,potency estimated from few doses,MAPK10; CATDS: 0.46372584389591998,90.1 nM
same,potency estimated from few doses,MAPK8,543 nM
same,potency estimated from few doses,MAPK9; CATDS: 0.26244745216645099,235 nM
COc1cc(OC)cc(-c2cc3cnc(N)nc3nc2NC(=O)NC(C)(C)C)c1 [PFE-PKIS_3],potency estimated from few doses,FGFR1,85.8 nM
same,potency estimated from few doses,FLT4; [2],1380 nM
same,potency estimated from few doses,PIK3C2A,2380 nM
O=C(Nc1n[nH]c2nc(-c3ccco3)c(Br)cc12)c1ccc(CN2CCCC2)cc1.O=C(O)[C@H](O)[C@@H](O)C(=O)O [SB-742352-AC],potency estimated from few doses,"FLT3; compound concentrations: 100 nM and 1000 nM (sheet 'Samples'), CATDS: 0.23628807978612301",1550 nM
same,potency estimated from few doses,MAP3K1,1600 nM
same,potency estimated from few doses,PDGFRB; CATDS: 0.24481499220571501,1430 nM
same,potency estimated from few doses,TTN; CATDS: 0.29545284543589501,1010 nM
CCS(=O)(=O)c1ccc(OC)c(Nc2ncc(-c3cccc(-c4ccccc4F)c3)o2)c1 [GW678313X],potency estimated from few doses,FLT4; [2],423 nM
Cl.Cn1c(=O)c(Oc2ccc(F)cc2F)cc2cnc(NC(C)(C)CO)nc21 [RO3305411-001],potency estimated from few doses,FN3KRP,1390 nM
same,potency estimated from few doses,MAPK10; CATDS: 0.114459990523153,1100 nM
same,potency estimated from few doses,MAPK11,1550 nM
same,potency estimated from few doses,MAPK14,21.6 nM
same,potency estimated from few doses,MAPK9; CATDS: 0.13499142741698,640 nM
same,potency estimated from few doses,MAPKAPK2,16.8 nM
same,potency estimated from few doses,PIP4K2C,1590 nM
CN(c1ccc(NC(=O)Nc2ccc(OC(F)(F)F)cc2)cc1)c1ccnc(Nc2cccc(S(N)(=O)=O)c2)n1 [GW806742X],potency estimated from few doses,"FLT3; compound concentrations: 100 nM and 1000 nM (sheet 'Samples'), CATDS: 0.14801329572366401",336 nM
same,potency estimated from few doses,"FLT4; compound concentrations: 100 nM and 1000 nM (sheet 'Samples'), CATDS: 0.285311181024344",122 nM
same,potency estimated from few doses,LCK,1110 nM
same,potency estimated from few doses,MAP4K1,536 nM
same,potency estimated from few doses,MAP4K2,1420 nM
same,potency estimated from few doses,MAP4K3,1830 nM
same,potency estimated from few doses,MAP4K5,951 nM
same,potency estimated from few doses,RET,340 nM
same,potency estimated from few doses,TNIK; CATDS: 6.8078386206779196E-2,2360 nM
same,potency estimated from few doses,TNK1,783 nM
O=C1Nc2ccccc2/C1=C/Nc1ccc(-n2cncn2)cc1 [GW301789X],potency estimated from few doses,"FLT3; compound concentrations: 100 nM and 1000 nM (sheet 'Samples'), CATDS: 0.22267825375754199",1370 nM
same,potency estimated from few doses,MYLK3,176 nM
same,potency estimated from few doses,TNIK; CATDS: 0.21425546336559301,1520 nM
same,potency estimated from few doses,TTK; CATDS: 0.19017518811714801,2180 nM
CC(C)c1ccc(Nc2nccc(-c3cnn4ncccc34)n2)cc1 [GW805758X],potency estimated from few doses,FLT3; [2],1170 nM
same,potency estimated from few doses,GSK3A,888 nM
same,potency estimated from few doses,GSK3B,1460 nM
same,potency estimated from few doses,MAP2K2,2020 nM
same,potency estimated from few doses,RIOK2,1700 nM
same,potency estimated from few doses,TGFBR2,2000 nM
